# Source: PubChem BioAssay AID504834 (National Center for Advancing Translational Sciences (NCATS), 2011)
# Out of some 320,000 compounds screened, about 22,000 (6.9%) were called active. Inconclusive results (about 27%) are left out. Shown is part of a subset that was picked to be rich in actives. A number with no mark means an inactive call. The call rests on the fitted dose curve; in most records, active means well fitted inhibition curve with a large enough effect; inconclusive means small, poorly fitted or top-dose-only effect, or another doubt; inactive means no such curve, though single readings can be large or run the other way.
# Assay: Primary qHTS for delayed death inhibitors of the malarial parasite plastid, 96 hour incubation
# Conditions: P. falciparum luciferase reporter growth; series mostly up to 28.7 µM; activity change, negative = inhibition: at the top concentration
# How it was run: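 Compounds incubated with erythrocytes infected by luciferase-expressing P. falciparum (2% hematocrit, 0.05% parasitemia final) for 96 hours, 37 C in 5% CO2. Growth inhibition scored as decreased luciferase luminescence.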
# On the % scale 0 is the no-effect control and ±100 the full control effect; potency means the concentration at half of the fitted maximal effect.
Compound,"activity change, negative = inhibition",Potency
O=C(NCCCN1CCOCC1)c1ccc(N2CCCC2)c([N+](=O)[O-])c1,486%,–
CCCCC(CC)CNCc1cccn1CCN1CCOCC1 (configuration not stated),–,11.7 µM (active)
COc1ccccc1CSc1nc2ccccc2[nH]1,-3.5%,–
O=S(=O)(c1ccc(Br)cc1)N1CCC(c2nc3ccccc3[nH]2)CC1,36.7%,–
O=C(O)c1ccc(NC(=O)c2ccc(COc3ccc(Cl)cc3)o2)cc1,-3.61%,–
CCOC(=O)C(=O)C1C(=O)Nc2ccccc21 (configuration not stated),19%,–
COC(=O)C1=C(O)/C(=C/c2ccc(OCC(=O)Nc3ccccc3)cc2)N=C1C,6.94%,–
CCOC(=O)C1=C(CN2CCc3ccccc32)NC(=O)NC1c1ccc(Cl)cc1 (configuration not stated),–,2.08 µM (active)
CC(=O)Nc1ccc(-c2nc3ccccc3o2)cc1,-22.4%,–
CCOc1ccc(N(CC(=O)NCCc2ccc(OC)cc2)S(C)(=O)=O)cc1,22.2%,–
Cc1ccc(CNC(=O)C2CCN(S(=O)(=O)c3ccc4nc5c(c(C(=O)O)c4c3)CC(C)CC5)CC2)cc1 (configuration not stated),-15.1%,–
CS(=O)(=O)Nc1cccc(C2=NN(C(=O)c3cccc(F)c3)C(c3cccs3)C2)c1 (configuration not stated),23.1%,–
FC(F)(F)c1nc2ccccc2nc1N/N=C/c1ccc(Cl)cc1,37.3%,–
CC(=O)c1c(C)[nH]c(=S)c(C#N)c1-c1ccc(F)cc1,24.5%,–
COc1cccc(C(C(=O)NC2CCCC2)N(C(=O)c2ccco2)c2cccc(C(C)=O)c2)c1OC (configuration not stated),-24.7%,–
CC1CC(C)(C)n2c(O)c(N=NC(N)=S)c3cccc1c32 (configuration not stated),11.4%,–

Compound,"activity change, negative = inhibition",Potency
CCCCc1ccc(NC(=O)CN2C(=O)NC(Cc3ccccc3)C2=O)cc1 (configuration not stated),2.93%,–
Cc1cc(-c2ccc(S(=O)(=O)N3CCN(c4cccc(C(F)(F)F)c4)CC3)s2)on1,–,13.1 µM (active)
CCOC(=O)c1cccc(NC(=O)C2CCN(c3ncnc4c3nc3n4CCCCC3)CC2)c1,–,10.4 µM (active)
O=C(NCCC1CCCCN1S(=O)(=O)c1ccc(F)cc1)C(=O)NC1CC1 (configuration not stated),-4.85%,–
Cc1ccc(NC(=O)CN(C)C(=O)c2ccc(Br)o2)cc1,3.52%,–
CCOC(=O)COn1c(=O)c(-c2ccc(OCC)cc2)[n+]([O-])c2ccccc21,80.9%,–
O=C(NCCNc1ccccc1[N+](=O)[O-])c1ccccc1F,45.3%,–
CCCc1c(C(=O)Nc2ccc(F)cc2)cnn1-c1ccccc1,-24.3%,–
O=C(c1cc(-c2ccncc2)nc2ccccc12)N1CCC2(CC1)OCCO2,–,4.15 µM (active)
CC(C)(C)C(=O)COC(=O)c1cc(S(=O)(=O)N2CCCCC2)ccc1N1CCOCC1,19.3%,–
COc1ccc(-c2cc(=O)oc3cc(OCC(=O)N[C@@H](Cc4c[nH]c5ccccc45)C(=O)O)ccc23)cc1,30.8%,–
COc1ccc(N(CC(=O)NCC2CCCO2)C(=O)CCC(=O)Nc2nccs2)c(OC)c1 (configuration not stated),-6.68%,–
COc1cc(OC)nc(N/N=C(\c2ccccc2)c2ccncc2)n1,–,5.22 µM (active)
O=C(CSc1nc2[nH]ncc2c(=O)[nH]1)Nc1ccc(F)cc1,–,inactive
O=C(c1cc(COc2cccc(C(F)(F)F)c2)on1)N1CCSCC1,-9.38%,–
Cc1ccc(S(=O)(=O)N(C)C)cc1NC(=O)C(C)OC(=O)c1ccc2ccccc2n1 (configuration not stated),4.57%,–
